Experimental data from PubChem BioAssay.
Active and inactive are the calls of the source.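 How the source made its calls, unless noted: active means visual image review flags a hit and inhibition of aggregation exceeds 20%; inconclusive means visual hit but inhibition at or below 20%; inactive means no hit on visual image review.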

Assays:
[1] = inhibitors of TNFa-induced NFkB p65 translocation, primary screen, imaging, HUVEC, MLSMR starter and 10KST1 sets (AID 438;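 active means inhibition above 20% together with a positive visual image hit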;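 further: compound added about 3h40 before a 20 min TNFalpha stimulation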;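 on inhibition: signal is the nuclear over cytoplasmic p65 intensity ratio per well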); details: HUVEC TNFa-induced p65 nuclear translocation; cell count: measured here: nuclei count (cytotoxicity indicator), at 2.08 µM; inhibition: at 2 µM, stronger effect = higher value, 0% TNFa-plus-vehicle, 100% no-TNFa wells
[2] = inhibitors of mutant huntingtin aggregation, primary screen, imaging, exon1htt(103Q)mCFP cells, high-content imaging (AID 483); details: exon1htt(103Q)mCFP cell line, aggregate imaging, at 2 µM; inhibition of aggregation: stronger effect = higher value; nuclei count: measured here: cell count, toxicity;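 further: compound exposure lasted 3 days before fixation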;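 on nuclei count: percent of the per-plate median nuclei count of sample wells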
[3] = inhibitors of E-selectin induction by TNFa, primary screen, imaging, HUVEC, immunofluorescence, MLSMR starter and 10KST1 sets (AID 487;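 active means visually confirmed hit in the image check and inhibition above 20%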;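 on inhibition: signal is fraction of cell area covered by stained E-selectin grains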;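 on nuclei count: 100% = median nuclei count of all wells on the same plate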); details: HUVEC TNFalpha-induced E-selectin immunofluorescence imaging, at 2 µM; inhibition: stronger effect = higher value; nuclei count: measured here: cell number, toxicity
[4] = biological target: Voltage-gated potassium channel subunit beta-2 (Rattus norvegicus) (UniProt P62483); experiment: KvBeta enzyme negative modulators, primary screen, biochemical, NADPH fluorescence (AID 622;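 active means fluorescence slope higher than the sample average by over 3 SD, cut at about -0.22 in these data, passing the limit was not always enough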;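 further: slope of raw intensity against log time taken from 70 to 1610 s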); details: recombinant KvBeta, 4-cyanobenzaldehyde reduction, at 10 µM, stronger effect = higher value
Voltage-gated potassium channel subunit beta-2 (Rattus norvegicus), sequence (P62483 whole entry, looked up): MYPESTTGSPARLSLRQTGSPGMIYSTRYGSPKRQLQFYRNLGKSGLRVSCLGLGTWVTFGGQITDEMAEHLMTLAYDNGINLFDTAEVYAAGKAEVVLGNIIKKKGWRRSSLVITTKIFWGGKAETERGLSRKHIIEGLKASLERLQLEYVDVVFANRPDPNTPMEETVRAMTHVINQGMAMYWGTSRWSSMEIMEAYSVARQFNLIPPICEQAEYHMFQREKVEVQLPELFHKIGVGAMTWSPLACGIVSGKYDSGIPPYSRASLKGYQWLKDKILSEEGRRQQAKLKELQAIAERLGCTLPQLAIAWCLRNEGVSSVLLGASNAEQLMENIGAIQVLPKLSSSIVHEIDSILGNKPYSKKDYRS

[5] = biological target: Voltage-gated potassium channel subunit beta-2 (Rattus norvegicus) (UniProt P62483); experiment: KvBeta positive modulators, primary screen, biochemical, NADPH fluorescence (AID 623;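 active means NADPH fluorescence slope more negative than the mean of all samples by about 3 SD, 99.7% confidence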;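 further: fluorescence intensity change per second fitted from 20 to 320 s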); details: Recombinant KvBeta, NADPH fluorescence decrease slope, 10 min; at 10 µM; stronger effect = lower value
[6] = biological target: Alpha-2C adrenergic receptor (Homo sapiens) (UniProt P18825); experiment: modulators of alpha2C/GIRK thallium flux, primary screen, cell-based, HEK293 alpha2C/GIRK1/2 (AID 624;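 active means fluorescence slope after compound addition differing from the mean of all screened samples at 99.7% confidence, in either direction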;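 further: slope of fluorescence ratio to pre-addition baseline per second over 15 to 24 s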); details: thallium flux BTC fluorescence, at 10 µM, actives lie on both sides
Alpha-2C adrenergic receptor (Homo sapiens), sequence (P18825 whole entry, looked up): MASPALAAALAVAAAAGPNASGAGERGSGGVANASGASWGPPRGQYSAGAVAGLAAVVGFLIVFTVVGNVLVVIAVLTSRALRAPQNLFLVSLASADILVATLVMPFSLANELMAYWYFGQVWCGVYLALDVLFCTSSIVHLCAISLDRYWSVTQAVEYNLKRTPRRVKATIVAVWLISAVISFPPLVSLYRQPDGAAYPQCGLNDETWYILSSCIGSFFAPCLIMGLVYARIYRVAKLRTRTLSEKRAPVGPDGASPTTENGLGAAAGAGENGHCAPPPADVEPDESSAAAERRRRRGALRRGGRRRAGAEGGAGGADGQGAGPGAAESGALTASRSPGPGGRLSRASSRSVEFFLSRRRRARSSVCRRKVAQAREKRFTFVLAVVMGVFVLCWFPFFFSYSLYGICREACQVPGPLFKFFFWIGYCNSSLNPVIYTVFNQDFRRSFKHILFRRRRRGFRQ

[7] = inhibitors of Sendai virus-induced IRF3 signaling, primary screen, TLR/RLR signaling modifier project, cell-based, Sendai virus stimulus, luciferase, 10K MLSCN set (AID 602276;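 active means inhibition at or above 50% at 10 µM; inactive means inhibition below 50%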;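 further: firefly luciferase from ISG56 promoter only with Renilla not read in this screen; 0% = Sendai virus plus DMSO and 100% = medium plus DMSO without virus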); details: HEK293 RL24 IRF3 luciferase reporter, at 10 µM, stronger effect = higher value
[8] = inhibitors of poly I:C-induced TLR3 signaling, primary screen, cell-based, poly I:C stimulus, luciferase, 10K MLSCN set (AID 602277;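 active means inhibition of the reporter signal at or above 50%; inactive means inhibition below 50%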); details: HEK293-TLR3 RL24 IRF3 luciferase reporter, at 10 µM, stronger effect = higher value

Row | SMILES | cell count [1] | inhibition [1] | inhibition of aggregation [2] | nuclei count [2] [%] | inhibition [3] | nuclei count [3] [%] | fluorescence slope [4] | NADPH fluorescence slope [5] | slope [6] | inhibition [7] | inhibition [8]
1 | COCCn1c(SCC(=O)Nc2sc(C)c(C)c2C#N)nnc1C(C)C | 593 | -11.7% (inactive) | 25.9% (inactive) | 73 | 18.9% (inactive) | 78.2 | -0.491 (inactive) | -7.2e-05 (inactive) | 0.00431 (inactive) | 11.9% (inactive) | 5.56% (inactive)
2 | O=C(CCS(=O)(=O)c1cccc2nonc12)Nc1cccc2c1CCCC2 | 500 | -1.9% (inactive) | -20.7% (inactive) | 109 | -14% (inactive) | 114 | -0.547 (inactive) | 1.6e-05 (inactive) | 0.00573 (inactive) | -1.97% (inactive) | 5.02% (inactive)
3 | COc1ccc(-n2ncc3c(N4CCN(c5cccc(C)c5C)CC4)ncnc32)cc1 | 589 | -4.7% (inactive) | -12.6% (inactive) | 111 | -22% (inactive) | 105 | -0.566 (inactive) | -3.6e-05 (inactive) | 0.0072 (inactive) | 5.95% (inactive) | 27.1% (inactive)
4 | COC(=O)C(O)(CC(=O)c1ccc(OC)cc1)C(F)(F)F (stereo not drawn) | 778 | -12.8% (inactive) | 4.5% (inactive) | 100 | 36% (inactive) | 99.4 | -0.507 (inactive) | -1.8e-05 (inactive) | 0.0048 (inactive) | 9.29% (inactive) | 9.82% (inactive)
5 | Cc1cc(NS(=O)(=O)c2ccc(NC(=O)Nc3ccc4c(c3)OCO4)cc2)no1 | 599 | -10.7% (inactive) | -12.8% (inactive) | 108 | -96.1% (inactive) | 112 | -0.393 (inactive) | -5.2e-05 (inactive) | 0.00596 (inactive) | -9.3% (inactive) | -20.7% (inactive)
6 | COc1ccc(C2CC(C(F)(F)F)n3ncc(C(=O)NCc4cccnc4)c3N2)cc1OC (stereo not drawn) | 313 | 0.3% (inactive) | 8.9% (inactive) | 57.1 | 8% (inactive) | 91.9 | -0.388 (inactive) | -3.2e-05 (inactive) | 0.00287 (inactive) | 5.88% (inactive) | 20.9% (inactive)
7 | CC(=O)N(C(C)=O)c1c(C#N)c(C)n(-c2ccccc2)c1C(=O)c1ccccc1 | 430 | 8.5% (inactive) | 4.6% (inactive) | 102 | 24.1% (inactive) | 110 | -0.503 (inactive) | -3.8e-05 (inactive) | 0.00413 (inactive) | 27% (inactive) | 26.6% (inactive)
8 | COc1cccc(Oc2cn[nH]c2-c2ccc(O)cc2O)c1 | 361 | 10.2% (inactive) | -13.9% (inactive) | 103 | -104% (inactive) | 101 | -0.453 (inactive) | 4.8e-05 (inactive) | 0.0038 (inactive) | -4.4% (inactive) | 12.8% (inactive)
